Data published in PubChem BioAssay (EPA / NIEHS).
Values joined by “and” are separate entries in the source; they are usually repeats but may differ in a detail not shown here. Equal values may be shown once. Inconclusive results are not listed. Active and inactive are the calls of the source. Rule for the calls, unless noted: active = hit-call score of the fitted dose curve at least 0.9, where 1 is the maximum; inactive = score below 0.9.

Legend:
[1] = read-out: Tumor necrosis factor (Homo sapiens) (UniProt P01375); experiment: BSK_BT_xTNFa: BioMAP Diversity Plus: BT Assay for Tumor necrosis factor alpha (TNF-alpha) Biomarker Activity (AID 2284230); conditions: primary human B cells with PBMC
How it was run: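 Human primary co-culture of B cells and peripheral blood mononuclear cells; TNF-alpha in supernatant, 24 h post-dose, Luminex multiplex; DMSO = baseline.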

[2] = read-out: Vascular cell adhesion molecule 1 (VCAM1), VCAM1 (gene 7412); experiment: BSK_MyoF_VCAM1: BioMAP Diversity Plus: MyoF Assay for Vascular cell adhesion molecule 1 (VCAM1) Biomarker Activity (AID 2284231); conditions: primary human lung fibroblasts
How it was run: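 MyoF system, lung fibroblasts; 24 h post-dose; VCAM-1 by ELISA; gain-of-signal fit vs DMSO baseline.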

[3] = read-out: Collagen I, COL1A1 (gene 1277); experiment: BSK_MyoF_CollagenI: BioMAP Diversity Plus: MyoF Assay for Collagen I Biomarker Activity (AID 2284238); conditions: primary human lung fibroblasts
How it was run: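 ELISA readout of Collagen I after 24 h chemical treatment of primary human lung fibroblast cultures; gain of signal scored relative to DMSO vehicle baseline.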

[4] = CCTE_Mundy_HCI_hNP1_Casp3_7: CCTE's Caspase-Glo 3/7 Assay in human neuroprogenitor cells for Apoptosis, Mundy Lab (AID 2284240)
How it was run: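 Apoptosis is scored by activated caspase-3/7 luminescence in WA09-derived neural progenitor cells, measured 26.5 h after chemical dosing. Values represent gain of signal relative to DMSO vehicle.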

[5] = CCTE_Mundy_HCI_Cortical_NOG_NeuronCount: CCTE's Neurite Outgrowth Assay in rat cortical cells for Neuron Count, Mundy Lab (AID 2284236; active = hit-call score of the fitted dose curve at least 0.9, where 1 is the maximum;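 note: neurons counted by imaging betaIII-tubulin and Hoechst stained cortical cells; cells exposed to compound for about 48 hours before fixation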)
How it was run: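 Read-out: neuron number by high-content imaging of betaIII-tubulin (Alexa Fluor-488) and Hoechst-labelled rat primary cortical cells.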

[6] = CCTE_Mundy_HCI_Cortical_NOG_BPCount: CCTE's Neurite Outgrowth Assay in rat cortical cells for Branch Point Count, Mundy Lab (AID 2284237);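 note: branch points counted about two days after chemical exposure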
How it was run: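 Measured 50.33 h after dosing, this morphology endpoint uses rat primary cortical cultures labelled for betaIII-tubulin. Branch points are quantified by high-content imaging, with DMSO as negative control and baseline.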

[7] = TAMU_HCS_1.5hr_SingleDonor1434_Cytotoxicity: Cytotoxicity Assessment using High-content Screening (HCS) Fluorescent Imaging for the Texas A&M University (TAMU) 1.5-hr Human Induced Pluripotent Stem Cell (iPSC)-derived Cardiotoxicity Assay (AID 2284234; active = hit-call score of the fitted dose curve at least 0.9, where 1 is the maximum)
How it was run: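 Human iPSC-derived cardiomyocytes dosed at 0.2, 1, 10, 100 uM final (0.5% DMSO) for 90 min at 37 C. Hoechst 33342-stained nuclei counted by 10x high-content imaging; POD is EC10, a 10% drop in total cell count versus DMSO.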

[8] = TAMU_PeakParms_SingleDonor1434_QT: Texas A&M University (TAMU) 1.5-hr Human Induced Pluripotent Stem Cell (iPSC)-derived Cardiomyocytes Calcium (Ca+2) Flux Assay for Cardiotoxicity: QT (decay-rise ratio) (AID 2284235; active = hit-call score of the fitted dose curve at least 0.9, where 1 is the maximum)
How it was run: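 iPSC-derived cardiomyocytes (single donor 1434) dosed at 0.2, 1, 10, 100 uM final in 0.5% DMSO, 90 min at 37C. Ca2+ flux fluorescence decay/rise ratio; EC05 (5% increase versus DMSO) as POD, excluding beat-arrest and severe-notch data.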

[9] = UKN4_HCS_LUHMES_cell_viability: Viability Assessment in the University of Konstanz (UKN) Leist Lab Neurite Outgrowth Assay in human LUHMES cells (UKN4) (AID 2284232)
How it was run: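 LUHMES precursors differentiated 2 days, replated at 30000 cells/well without cAMP/GDNF, then compound-treated 24 h. Viability from Hoechst H-33342 and calcein-AM live staining (30 min) by high-content fluorescence imaging; bidirectional fit versus DMSO.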

[10] = UKN2_HCS_IMR90_cell_viability: Viability Assessment in the University of Konstanz (UKN) Leist Lab Neural Crest Cell Migration Assay in human induced IMR90 Pluripotent Stem Cells (UKN2) (AID 2284233);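 note: viability of neural crest cells differentiated from IMR90 iPSC measured by calcein-AM fluorescence imaging; cells exposed to compound for 24 h after a 24 h migration phase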
How it was run: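 Human IMR90-derived neural crest cells were allowed to migrate for 24 h into a cell-free zone, then exposed to test chemicals for 24 h. Calcein-AM and Hoechst staining with high-content imaging gave viability, analysed against DMSO baseline.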

Chain of Tumor necrosis factor (Homo sapiens) (P01375 whole entry, looked up): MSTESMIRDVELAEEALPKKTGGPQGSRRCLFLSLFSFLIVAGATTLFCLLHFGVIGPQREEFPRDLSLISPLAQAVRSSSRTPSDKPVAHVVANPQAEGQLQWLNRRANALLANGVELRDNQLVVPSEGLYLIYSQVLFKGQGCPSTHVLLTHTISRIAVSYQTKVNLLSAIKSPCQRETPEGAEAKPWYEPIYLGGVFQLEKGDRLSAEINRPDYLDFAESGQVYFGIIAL

FC(F)(F)C(F)(F)C(F)(F)C(F)(F)C(F)(F)C(F)(F)I
outcome [1]: inactive | AC50 [2]: 25.3 µM (active) and 40.7 µM (active) | AC50 [3]: 33.1 µM (active) and 39.4 µM (active) | outcome [4]: inactive

C[C@]12C=CC(=O)C=C1CC[C@H]1[C@@H]3C[C@@H](O)[C@](O)(C(=O)CO)[C@@]3(C)C[C@H](O)[C@@]12F
AC50 [5]: 23.6 µM (active) | AC50 [6]: 20.1 µM (active) | AC50 [4]: 23 µM (active)

C[Si](C)(C)C(F)(F)C(F)(F)C(F)(F)F
outcome [1]: inactive | outcome [2]: inactive | outcome [3]: inactive

OCCC(F)(F)C(F)(F)C(F)(F)C(F)(F)F
outcome [1]: inactive | outcome [2]: inactive | outcome [3]: inactive

CC(C)C(=O)Nc1ccc([N+](=O)[O-])c(C(F)(F)F)c1
outcome [7]: inactive | outcome [8]: inactive

FC(F)(F)COC(OCC(F)(F)F)OCC(F)(F)F
outcome [1]: inactive | outcome [2]: inactive | outcome [3]: inactive

CCN(CC)C(=S)SSC(=S)N(CC)CC
AC50 [7]: 50 µM (active)

OCc1c[nH]c2ccccc12
outcome [1]: inactive | outcome [2]: inactive | outcome [3]: inactive

Nc1ccn([C@@H]2O[C@H](CO)[C@@H](O)[C@@H]2O)c(=O)n1
outcome [9]: inactive | outcome [10]: inactive | AC50 [5]: 1.58 µM (active) and 2.33 µM (active) | AC50 [6]: 11.9 µM (active) and 3 µM (active) | AC50 [4]: 29 nM (active) and 290 nM (active)

Cc1cccc(O)c1C
outcome [1]: inactive | outcome [2]: inactive | outcome [3]: inactive

O=C(Cl)C(F)(F)C(F)(F)C(F)(F)C(=O)Cl
outcome [1]: inactive | outcome [2]: inactive | outcome [3]: inactive | outcome [4]: inactive
